Results on 6 compounds are retold here after ChEMBL document CHEMBL1961873, “Compounds: GSK PKIS; Assays: Nanosyn kinase panel” (2012).

Test [1] addresses T1, Tyrosine-protein kinase ITK/TSK (Homo sapiens) (UniProt Q08881).
T1 sequence (whole entry): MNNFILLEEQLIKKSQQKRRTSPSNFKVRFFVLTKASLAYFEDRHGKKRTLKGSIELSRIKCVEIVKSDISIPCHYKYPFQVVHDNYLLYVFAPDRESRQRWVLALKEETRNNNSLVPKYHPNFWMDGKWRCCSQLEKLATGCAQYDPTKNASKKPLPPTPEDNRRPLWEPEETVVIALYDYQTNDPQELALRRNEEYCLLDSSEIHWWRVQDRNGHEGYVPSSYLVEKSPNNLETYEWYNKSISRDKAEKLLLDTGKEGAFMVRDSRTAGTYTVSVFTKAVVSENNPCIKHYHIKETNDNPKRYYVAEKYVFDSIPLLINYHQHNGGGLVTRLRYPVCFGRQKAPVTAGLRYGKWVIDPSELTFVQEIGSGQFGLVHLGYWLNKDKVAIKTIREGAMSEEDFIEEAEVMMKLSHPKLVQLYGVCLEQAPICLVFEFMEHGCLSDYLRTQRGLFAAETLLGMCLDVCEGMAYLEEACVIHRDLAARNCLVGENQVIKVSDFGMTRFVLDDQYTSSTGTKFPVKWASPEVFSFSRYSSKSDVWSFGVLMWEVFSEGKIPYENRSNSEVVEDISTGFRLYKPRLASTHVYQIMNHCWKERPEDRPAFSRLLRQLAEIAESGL
As to conditions: at 1 µM.

Test [2] concerns the target Tyrosine-protein kinase JAK1 (Homo sapiens) (UniProt P23458). The conditions noted are these: at 0.1 µM.
Test [3] shares this target. The conditions noted are these: at 1 µM.
Test [4] concerns the target Tyrosine-protein kinase JAK2 (Homo sapiens) (UniProt O60674). The conditions noted are these: at 0.1 µM.
Test [5] shares this target. As to conditions: at 1 µM.
The target in test [6] is T2, Tyrosine-protein kinase JAK3 (Homo sapiens) (UniProt P52333).
T2 sequence (whole entry): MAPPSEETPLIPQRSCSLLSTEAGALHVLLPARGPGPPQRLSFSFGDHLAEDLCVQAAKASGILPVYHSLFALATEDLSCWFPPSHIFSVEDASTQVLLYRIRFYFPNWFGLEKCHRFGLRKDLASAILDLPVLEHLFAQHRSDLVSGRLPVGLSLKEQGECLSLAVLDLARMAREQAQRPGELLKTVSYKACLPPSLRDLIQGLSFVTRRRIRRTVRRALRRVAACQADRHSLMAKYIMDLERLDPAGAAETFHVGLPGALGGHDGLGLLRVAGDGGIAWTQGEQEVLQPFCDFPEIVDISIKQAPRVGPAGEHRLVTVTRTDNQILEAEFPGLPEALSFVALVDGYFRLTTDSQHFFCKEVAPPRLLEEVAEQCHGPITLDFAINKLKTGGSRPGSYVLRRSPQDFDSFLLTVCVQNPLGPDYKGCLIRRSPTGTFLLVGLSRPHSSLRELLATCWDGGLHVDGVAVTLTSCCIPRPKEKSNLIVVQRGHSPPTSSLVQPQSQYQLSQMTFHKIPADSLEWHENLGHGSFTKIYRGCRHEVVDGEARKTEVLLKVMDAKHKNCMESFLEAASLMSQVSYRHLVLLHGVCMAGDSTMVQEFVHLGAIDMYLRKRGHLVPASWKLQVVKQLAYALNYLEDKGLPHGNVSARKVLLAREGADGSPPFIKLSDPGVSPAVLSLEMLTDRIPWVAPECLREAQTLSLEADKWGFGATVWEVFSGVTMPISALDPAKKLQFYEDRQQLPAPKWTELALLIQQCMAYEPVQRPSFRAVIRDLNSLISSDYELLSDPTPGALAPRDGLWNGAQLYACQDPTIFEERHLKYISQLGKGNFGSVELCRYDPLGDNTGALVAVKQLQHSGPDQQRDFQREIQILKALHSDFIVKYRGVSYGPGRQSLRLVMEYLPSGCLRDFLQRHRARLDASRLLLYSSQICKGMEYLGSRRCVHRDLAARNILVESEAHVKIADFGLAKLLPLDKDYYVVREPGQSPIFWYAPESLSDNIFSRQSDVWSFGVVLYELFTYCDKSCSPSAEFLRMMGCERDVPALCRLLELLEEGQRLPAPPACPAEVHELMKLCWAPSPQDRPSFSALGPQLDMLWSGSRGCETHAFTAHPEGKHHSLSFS
As to conditions: at 0.1 µM.

Test [7] addresses T2, Tyrosine-protein kinase JAK3 (Homo sapiens). As to conditions: at 1 µM.
The target of test [8] is Vascular endothelial growth factor receptor 2 (Homo sapiens) (UniProt P35968). As to conditions: at 0.1 µM.
For test [9] the target is unchanged. The conditions noted are these: at 1 µM.
Test [10] has as its target Mast/stem cell growth factor receptor Kit (Homo sapiens) (UniProt P10721). As to conditions: at 0.1 µM.
Test [11] has the same target. The conditions noted are these: at 1 µM.
Test [12] deals with Mast/stem cell growth factor receptor Kit (Homo sapiens), P10721 [D816V]. The conditions noted are these: at 0.1 µM.
Test [13] shares this test system. As to conditions: at 1 µM.
Test [14] concerns Mast/stem cell growth factor receptor Kit (Homo sapiens), P10721 [T670I]. As to conditions: at 0.1 µM.
Test [15] has the same test system. As to conditions: at 1 µM.
Test [16] concerns Mast/stem cell growth factor receptor Kit (Homo sapiens), P10721 [V560G]. As to conditions: at 0.1 µM.
The test system is the same in test [17]. As to conditions: at 1 µM.
Test [18] addresses Tyrosine-protein kinase Lck (Homo sapiens) (UniProt P06239). As to conditions: at 0.1 µM.
The target is the same in test [19]. The conditions noted are these: at 1 µM.
For test [20], the target named is Leukocyte tyrosine kinase receptor (Homo sapiens) (UniProt P29376). As to conditions: at 0.1 µM.

The structures appear in SMILES notation.

The term inhibition denotes the change of the read-out against control, counted positive when it falls.

Chain of Vascular endothelial growth factor receptor 2 (Homo sapiens) (P35968 whole entry): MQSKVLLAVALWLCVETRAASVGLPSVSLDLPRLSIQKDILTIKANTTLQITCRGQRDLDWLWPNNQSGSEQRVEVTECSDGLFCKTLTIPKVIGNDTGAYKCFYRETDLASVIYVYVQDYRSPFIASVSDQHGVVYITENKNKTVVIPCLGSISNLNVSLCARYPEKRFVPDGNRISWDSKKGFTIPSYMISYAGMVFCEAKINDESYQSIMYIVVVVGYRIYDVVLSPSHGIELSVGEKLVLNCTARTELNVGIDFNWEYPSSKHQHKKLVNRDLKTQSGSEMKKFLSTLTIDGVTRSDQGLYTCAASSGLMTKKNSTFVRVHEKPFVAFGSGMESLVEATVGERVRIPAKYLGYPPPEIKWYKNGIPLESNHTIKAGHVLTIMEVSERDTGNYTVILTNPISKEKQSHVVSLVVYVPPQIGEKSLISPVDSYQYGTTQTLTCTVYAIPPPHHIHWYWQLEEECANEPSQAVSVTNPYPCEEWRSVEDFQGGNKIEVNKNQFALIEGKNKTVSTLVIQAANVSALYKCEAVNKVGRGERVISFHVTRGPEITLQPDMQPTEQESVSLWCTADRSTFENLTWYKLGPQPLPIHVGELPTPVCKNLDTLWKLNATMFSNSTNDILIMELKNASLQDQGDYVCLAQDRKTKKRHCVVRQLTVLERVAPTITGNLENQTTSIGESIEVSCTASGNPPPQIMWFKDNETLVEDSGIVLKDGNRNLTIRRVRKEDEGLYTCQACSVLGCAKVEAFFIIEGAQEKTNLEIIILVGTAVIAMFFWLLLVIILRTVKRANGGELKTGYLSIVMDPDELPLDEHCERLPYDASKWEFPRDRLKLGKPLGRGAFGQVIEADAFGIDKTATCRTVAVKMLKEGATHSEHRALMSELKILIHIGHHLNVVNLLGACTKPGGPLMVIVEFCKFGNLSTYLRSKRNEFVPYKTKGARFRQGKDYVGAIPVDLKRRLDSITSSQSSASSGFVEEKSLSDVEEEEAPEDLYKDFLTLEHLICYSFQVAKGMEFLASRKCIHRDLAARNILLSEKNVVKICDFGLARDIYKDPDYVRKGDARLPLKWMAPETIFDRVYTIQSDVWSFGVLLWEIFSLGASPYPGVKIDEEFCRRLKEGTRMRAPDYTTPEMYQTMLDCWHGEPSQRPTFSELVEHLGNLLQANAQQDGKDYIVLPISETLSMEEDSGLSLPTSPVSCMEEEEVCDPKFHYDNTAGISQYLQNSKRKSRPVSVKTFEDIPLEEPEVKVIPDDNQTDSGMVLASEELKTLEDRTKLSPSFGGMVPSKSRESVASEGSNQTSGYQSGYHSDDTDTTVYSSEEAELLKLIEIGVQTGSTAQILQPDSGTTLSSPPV
Chain of Mast/stem cell growth factor receptor Kit (Homo sapiens) (P10721 whole entry): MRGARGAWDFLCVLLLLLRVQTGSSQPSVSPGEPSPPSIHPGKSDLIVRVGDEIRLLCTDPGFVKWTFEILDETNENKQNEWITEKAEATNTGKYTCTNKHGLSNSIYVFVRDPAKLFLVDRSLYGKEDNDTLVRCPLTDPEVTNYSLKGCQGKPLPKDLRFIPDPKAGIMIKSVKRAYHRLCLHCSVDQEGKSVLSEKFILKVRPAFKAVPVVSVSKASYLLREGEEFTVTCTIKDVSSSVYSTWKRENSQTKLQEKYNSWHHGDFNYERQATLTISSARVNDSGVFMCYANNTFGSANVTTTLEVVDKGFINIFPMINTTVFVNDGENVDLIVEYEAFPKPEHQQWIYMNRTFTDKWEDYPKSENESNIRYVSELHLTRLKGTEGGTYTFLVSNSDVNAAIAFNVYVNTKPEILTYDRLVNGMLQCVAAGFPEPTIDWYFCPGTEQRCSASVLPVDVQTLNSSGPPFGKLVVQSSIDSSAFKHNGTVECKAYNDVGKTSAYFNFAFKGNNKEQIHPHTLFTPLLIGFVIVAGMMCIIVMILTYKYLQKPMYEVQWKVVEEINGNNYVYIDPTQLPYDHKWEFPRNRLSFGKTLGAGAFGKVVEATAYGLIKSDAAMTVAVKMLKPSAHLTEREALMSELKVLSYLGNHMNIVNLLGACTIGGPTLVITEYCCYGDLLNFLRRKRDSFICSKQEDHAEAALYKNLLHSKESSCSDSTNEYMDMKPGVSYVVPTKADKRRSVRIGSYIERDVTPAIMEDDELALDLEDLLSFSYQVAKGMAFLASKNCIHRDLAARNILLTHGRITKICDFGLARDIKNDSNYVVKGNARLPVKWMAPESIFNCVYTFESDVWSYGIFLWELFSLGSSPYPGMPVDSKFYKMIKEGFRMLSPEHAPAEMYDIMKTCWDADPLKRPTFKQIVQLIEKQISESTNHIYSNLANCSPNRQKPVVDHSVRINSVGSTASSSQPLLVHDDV
Chain of Mast/stem cell growth factor receptor Kit (Homo sapiens), P10721 [D816V] (P10721 whole entry D816V): as the sequence (P10721 whole entry) above, with D816V counted along it
Chain of Mast/stem cell growth factor receptor Kit (Homo sapiens), P10721 [V560G] (P10721 whole entry V560G): as the sequence (P10721 whole entry) above, with V560G counted along it
Chain of Leukocyte tyrosine kinase receptor (Homo sapiens) (P29376 whole entry): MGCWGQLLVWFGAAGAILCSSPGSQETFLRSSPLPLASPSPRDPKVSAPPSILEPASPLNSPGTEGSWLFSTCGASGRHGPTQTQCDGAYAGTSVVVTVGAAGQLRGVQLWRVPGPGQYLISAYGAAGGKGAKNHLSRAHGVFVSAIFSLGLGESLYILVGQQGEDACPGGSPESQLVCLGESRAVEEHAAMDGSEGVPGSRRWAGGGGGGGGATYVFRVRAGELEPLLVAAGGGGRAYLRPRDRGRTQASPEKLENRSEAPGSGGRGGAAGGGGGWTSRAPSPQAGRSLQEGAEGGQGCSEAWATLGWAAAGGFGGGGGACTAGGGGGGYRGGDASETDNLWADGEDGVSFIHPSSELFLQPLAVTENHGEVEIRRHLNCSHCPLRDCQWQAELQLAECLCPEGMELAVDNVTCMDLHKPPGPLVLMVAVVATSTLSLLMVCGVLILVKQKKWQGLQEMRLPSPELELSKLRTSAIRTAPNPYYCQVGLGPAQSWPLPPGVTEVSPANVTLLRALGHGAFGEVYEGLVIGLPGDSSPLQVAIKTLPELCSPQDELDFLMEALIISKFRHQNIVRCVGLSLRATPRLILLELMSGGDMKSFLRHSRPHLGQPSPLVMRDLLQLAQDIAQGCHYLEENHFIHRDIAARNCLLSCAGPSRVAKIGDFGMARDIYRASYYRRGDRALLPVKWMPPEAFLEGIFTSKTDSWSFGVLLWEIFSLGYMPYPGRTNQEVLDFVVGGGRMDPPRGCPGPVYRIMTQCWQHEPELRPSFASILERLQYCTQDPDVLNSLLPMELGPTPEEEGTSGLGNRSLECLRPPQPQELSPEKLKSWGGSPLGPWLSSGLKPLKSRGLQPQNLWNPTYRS
Chain of Tyrosine-protein kinase JAK2 (Homo sapiens) (O60674 whole entry): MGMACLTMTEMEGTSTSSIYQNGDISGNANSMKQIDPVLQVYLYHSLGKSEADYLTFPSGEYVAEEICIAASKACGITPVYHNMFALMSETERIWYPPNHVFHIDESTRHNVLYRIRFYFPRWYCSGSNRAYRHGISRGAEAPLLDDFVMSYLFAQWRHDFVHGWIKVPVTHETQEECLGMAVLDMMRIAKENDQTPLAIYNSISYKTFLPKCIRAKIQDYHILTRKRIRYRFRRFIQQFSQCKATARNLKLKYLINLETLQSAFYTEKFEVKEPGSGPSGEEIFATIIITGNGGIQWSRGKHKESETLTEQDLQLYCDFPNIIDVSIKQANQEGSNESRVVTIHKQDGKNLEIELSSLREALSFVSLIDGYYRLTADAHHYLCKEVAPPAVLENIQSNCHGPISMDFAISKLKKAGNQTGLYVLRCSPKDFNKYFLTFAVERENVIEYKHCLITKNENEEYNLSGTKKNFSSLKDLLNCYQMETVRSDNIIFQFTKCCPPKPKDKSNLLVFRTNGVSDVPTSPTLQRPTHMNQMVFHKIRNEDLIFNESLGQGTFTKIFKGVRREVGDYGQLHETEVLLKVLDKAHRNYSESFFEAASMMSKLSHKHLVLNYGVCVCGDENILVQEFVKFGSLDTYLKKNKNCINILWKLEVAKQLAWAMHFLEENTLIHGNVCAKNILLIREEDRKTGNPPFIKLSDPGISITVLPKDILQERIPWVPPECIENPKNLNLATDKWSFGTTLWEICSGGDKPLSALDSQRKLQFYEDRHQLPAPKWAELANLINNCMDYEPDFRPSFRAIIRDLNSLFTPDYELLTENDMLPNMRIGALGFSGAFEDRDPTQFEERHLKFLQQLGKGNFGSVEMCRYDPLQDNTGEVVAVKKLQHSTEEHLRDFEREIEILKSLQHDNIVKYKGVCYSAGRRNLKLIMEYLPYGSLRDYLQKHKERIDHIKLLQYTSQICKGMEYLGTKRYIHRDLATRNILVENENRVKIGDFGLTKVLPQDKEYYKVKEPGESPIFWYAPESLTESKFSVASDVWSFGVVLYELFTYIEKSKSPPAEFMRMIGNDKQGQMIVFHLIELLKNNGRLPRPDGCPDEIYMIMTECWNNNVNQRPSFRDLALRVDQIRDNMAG
Chain of Mast/stem cell growth factor receptor Kit (Homo sapiens), P10721 [T670I] (P10721 whole entry T670I): as the sequence (P10721 whole entry) above, with T670I counted along it
Chain of Tyrosine-protein kinase Lck (Homo sapiens) (P06239 2-509 limits assumed): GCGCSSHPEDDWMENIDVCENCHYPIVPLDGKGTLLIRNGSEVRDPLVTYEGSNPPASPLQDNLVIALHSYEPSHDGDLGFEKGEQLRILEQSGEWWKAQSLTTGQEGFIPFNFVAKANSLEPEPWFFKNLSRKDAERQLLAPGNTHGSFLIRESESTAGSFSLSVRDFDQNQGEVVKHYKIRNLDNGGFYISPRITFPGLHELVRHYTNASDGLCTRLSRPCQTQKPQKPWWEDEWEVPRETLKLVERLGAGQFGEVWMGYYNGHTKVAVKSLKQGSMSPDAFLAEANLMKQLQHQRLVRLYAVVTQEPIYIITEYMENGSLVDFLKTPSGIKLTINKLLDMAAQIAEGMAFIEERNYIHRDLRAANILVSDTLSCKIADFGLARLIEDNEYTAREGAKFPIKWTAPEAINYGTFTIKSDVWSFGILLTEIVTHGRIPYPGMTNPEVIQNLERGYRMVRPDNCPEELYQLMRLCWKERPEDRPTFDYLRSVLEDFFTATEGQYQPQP

Turning to `Oc1cccc(-c2nc(-c3ccccc3)[nH]c2-c2ccncc2)c1`, the inhibition stood at 1.61% in test [1]; 9.17% in test [2]; 5.42% in test [3]; 1.43% in test [4]; 2.51% in test [5]; 0.73% in [6]. Besides, the inhibition in [7] is 9.09%; in test [8], 30.8%; in test [9], 70.9%; in test [10], 4.95%; in [11] it was 8.38%; in [12], -0.23%. Moreover, the inhibition was found to be 6.52% in test [13]; 2.52% in test [14]; 3.34% in test [15]; 1.61% in test [16]; 3.96% in test [17]; 4.47% in [18]. Besides, the figures for the inhibition in test [19] and in [20] were 17.7% and 3.98%, respectively.

Turning to `CN(C)C(=O)O[C@H]1CN[C@H](C#Cc2cc3ncnc(Nc4ccc(OCc5cccc(F)c5)c(Cl)c4)c3s2)C1`, the inhibition was 1.42% in test [1]; 2.35% in [2]; 4.66% in test [3]; 1.84% in test [4]; 1.89% in [5]; -0.68% in test [6]. The inhibition worked out at 1.63% in [7]; 4.69% in [8]; 9.06% in [9]; 2.32% in test [10]; 3% in test [11]; 2.35% in [12]. Further, the inhibition in test [13] is -1.14%; in [14], 1.09%; in [15], 0.88%; in [16], 0.04%; in test [17], 2.8%; in test [18], 1.92%. Besides, the figures for the inhibition in test [19] and in test [20] were 3.02% and 1.7%, respectively.

Turning to `Cc1cc(Cl)cc2c1NC(=O)C2=NNc1ccc(S(N)(=O)=O)cc1`, the inhibition in test [1] was 1.14%; in [2], 2.03%; in test [3], 12.7%; in test [4], -0.3%; in test [5], 0.42%; in test [6], -0.31%. Moreover, the inhibition in [7] was 0.84%; in test [8] it was 1.84%; in test [9] it was 4.19%; in test [11], 12.9%; in [12] it was 4.18%; in [13], -3.52%. The inhibition in [14] was found to be 2.4%; in test [15] it was 3.29%; in test [16], 2.2%; in [17], 7.35%; in test [18] it was 1.9%; in [19], 1.89%. The inhibition in [20] was 2.82%.

Consider `CS(=O)(=O)CCNCc1nc(-c2ccc3ncnc(Nc4ccc(OCc5cccc(C(F)(F)F)c5)cc4)c3c2)cs1`, for which the inhibition was 2.53% in test [1]; 1.05% in test [2]; 3.96% in test [3]; 1.09% in test [4]; 3.08% in test [5]; -0.8% in test [6]. The inhibition in test [7] was 1.6%; in test [8], 2.88%; in test [9], 9.28%; in test [10] it was 1.96%; in test [11] it was 12.8%; in test [12], -0.14%. The inhibition in test [13] is 1.52%; in test [14], -0.86%; in [15], 3.13%; in [16], 0.77%; in test [17], 6.02%; in test [18] it was 2.25%. The inhibition was found to be 6.83% in [19] and 3.1% in [20].

Turning to `COC(=O)Nc1nc2cc(Oc3ccc(NC(=O)Nc4cccc(Br)c4)cc3)ccc2[nH]1`, the inhibition was 1.87% in test [1]; 5.36% in test [2]; 11.8% in [3]; 1.09% in test [4]; 3.06% in test [5]; -0.45% in [6]. In addition, the inhibition came to 1.27% in test [7]; 84.5% in test [10]; 100% in test [11]; 2.97% in test [12]; 4.47% in test [13]; 33% in test [14]. For the same compound, the inhibition in test [15] came out at 56.8%; in test [16], 69.5%; in test [17], 86.4%; in test [18], 5%; in test [19] it was 10.5%; in test [20] it was 3.48%.

As to `O=C(Nc1ccc(Oc2ccc3[nH]c(NC(=O)c4ccco4)nc3c2)cc1)Nc1cc(C(F)(F)F)ccc1F`, the inhibition is 0.22% in test [1]; -1.24% in [2]; 0.27% in test [3]; 1.11% in [4]; 7.23% in test [5]; -3.43% in test [6]. For the same compound, the inhibition in test [7] was -2.59%; in [10] it was 30.5%; in [11], 92.1%; in test [12] it was -0.77%; in [13] it was -1.72%; in test [14], 12.6%. Also, the inhibition in test [15] was determined as 79.5%; in [16], 25.1%; in test [17], 72.9%; in [18], 1%; in [19], 38.8%; in [20], 0.05%.
